Assay results: PubChem BioAssay (NCATS)
Records with an inconclusive call do not appear. Calls of active or inactive are those of the source. Calls follow the shape of the dose curve; as a rule, active = well fitted inhibition curve with a large enough effect; inconclusive = small, poorly fitted or top-dose-only effect; inactive = flat fitted curve, though single readings scatter.

What was measured:
[1] = qHTS profiling for inhibitors of Plasmodium falciparum proliferation (AID 504749);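 also: 0% = DMSO vehicle and full inhibition = artemisinin control; nearly all actives have a fitted effect of over 60% in size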; details: P. falciparum in erythrocytes, SYBR Green DNA, 72 h
How it was run: (§1)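 Each compound contacts P. falciparum-infected red blood cells for 72 h at 37 C; lysis buffer (Tris, EDTA, saponin, Triton X, SYBR Green I) is added and fluorescence measured next morning; values normalized to controls.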

3D7 = test: as above; details: P. falciparum in erythrocytes, SYBR Green DNA, 72 h; series mostly up to 28.7 µM
How it was run: as §1

7G8 = test: as above; details: P. falciparum in erythrocytes, SYBR Green DNA, 72 h; series mostly up to 28.7 µM
How it was run: as §1

AA1029 = test: as above; details: P. falciparum in erythrocytes, SYBR Green DNA, 72 h; series mostly up to 28.7 µM
How it was run: as §1

AS120 = test: as above; details: P. falciparum in erythrocytes, SYBR Green DNA, 72 h; series mostly up to 28.7 µM
How it was run: as §1

ATS189 = test: as above; details: P. falciparum in erythrocytes, SYBR Green DNA, 72 h; series mostly up to 28.7 µM
How it was run: as §1

ATS95 = test: as above; details: P. falciparum in erythrocytes, SYBR Green DNA, 72 h; series mostly up to 28.7 µM
How it was run: as §1

C2A = test: as above; details: P. falciparum in erythrocytes, SYBR Green DNA, 72 h; series mostly up to 28.7 µM
How it was run: as §1

CP185 = test: as above; details: P. falciparum in erythrocytes, SYBR Green DNA, 72 h; series mostly up to 28.7 µM
How it was run: as §1

CP191 = test: as above; details: P. falciparum in erythrocytes, SYBR Green DNA, 72 h; series mostly up to 28.7 µM
How it was run: as §1

CP192 = test: as above; details: P. falciparum in erythrocytes, SYBR Green DNA, 72 h; series mostly up to 28.7 µM
How it was run: as §1

[2] = at 28.7 µM (top of the series), parasite line A
[3] = at 28.7 µM (top of the series), parasite line B
[4] = at 12.8 µM (top of the series), parasite line A
[5] = at 12.8 µM (top of the series), parasite line B

CCCC(O)C(CC)CO (stereo not given)
inactive: activity, negative = inhibition [1, 2] 12.2% | activity, negative = inhibition [1, 3] 6.77% | Potency (3D7) | Potency (7G8) | Potency (AA1029) | Potency (AS120) | Potency (ATS189) | Potency (ATS95) | Potency (C2A) | Potency (CP185) | outcome (CP191) | outcome (CP192)

CC(C)c1cc2c(cc1S(=O)(=O)O)[C@@]1(C)CCC[C@@](C)(C(=O)O)[C@@H]1CC2
inactive: activity, negative = inhibition [1, 2] 12.2% | activity, negative = inhibition [1, 3] -0.445% | Potency (3D7) | Potency (7G8) | Potency (AA1029) | Potency (AS120) | Potency (ATS189) | Potency (ATS95) | Potency (C2A) | Potency (CP185) | outcome (CP191) | outcome (CP192)

Cc1cccc(C)c1NC(=O)CC12CCCN1CCC2
inactive: activity, negative = inhibition [1, 2] 2.82% | activity, negative = inhibition [1, 3] 0.226% | Potency (3D7) | Potency (7G8) | Potency (AA1029) | Potency (AS120) | Potency (ATS189) | Potency (ATS95) | Potency (C2A) | Potency (CP185) | outcome (CP191) | outcome (CP192)

NC(N)=NS(=O)(=O)c1ccc(N)cc1
inactive: activity, negative = inhibition [1, 4] 8.93% | activity, negative = inhibition [1, 5] 8.43% | Potency (3D7) | Potency (7G8) | Potency (AA1029) | Potency (AS120) | Potency (ATS189) | Potency (C2A) | Potency (CP185) | outcome (CP191) | outcome (CP192)

NC(=O)CC[C@@H](N)C(=O)O
inactive: activity, negative = inhibition [1, 2] 3.38% | activity, negative = inhibition [1, 3] 6.23% | Potency (3D7) | Potency (7G8) | Potency (AA1029) | Potency (AS120) | Potency (ATS189) | Potency (ATS95) | Potency (C2A) | Potency (CP185) | outcome (CP191) | outcome (CP192)

CNc1c2c(nn1C)CCCC2
inactive: activity, negative = inhibition [1, 2] 6.6% | activity, negative = inhibition [1, 3] 23% | Potency (3D7) | Potency (7G8) | Potency (AA1029) | Potency (AS120) | Potency (ATS189) | Potency (ATS95) | Potency (C2A) | Potency (CP185) | outcome (CP191) | outcome (CP192)

O=C(Cn1ccnc1[N+](=O)[O-])NCc1ccccc1
inactive: activity, negative = inhibition [1, 2] 12.6% | activity, negative = inhibition [1, 3] 10.2% | Potency (3D7) | Potency (7G8) | Potency (AA1029) | Potency (AS120) | Potency (ATS189) | Potency (ATS95) | Potency (C2A) | Potency (CP185) | outcome (CP191) | outcome (CP192)

C[C@@H]1CCC[C@H](C)N1
inactive: activity, negative = inhibition [1, 4] 13.8% | activity, negative = inhibition [1, 5] -5.49% | Potency (3D7) | Potency (7G8) | Potency (AA1029) | Potency (AS120) | Potency (ATS189) | Potency (ATS95) | Potency (C2A) | Potency (CP185) | outcome (CP191) | outcome (CP192)

O=C(O)Cc1ccc(CCNS(=O)(=O)c2ccc(Cl)cc2)cc1
inactive: activity, negative = inhibition [1, 2] 5.99% | activity, negative = inhibition [1, 3] -5.95% | Potency (3D7) | Potency (7G8) | Potency (AA1029) | Potency (AS120) | Potency (ATS189) | Potency (ATS95) | Potency (C2A) | Potency (CP185) | outcome (CP191) | outcome (CP192)

CCOC(=O)c1cccnc1
inactive: activity, negative = inhibition [1, 2] 7.9% | activity, negative = inhibition [1, 3] 13.9% | Potency (3D7) | Potency (7G8) | Potency (AA1029) | Potency (AS120) | Potency (ATS189) | Potency (ATS95) | Potency (C2A) | Potency (CP185) | outcome (CP191) | outcome (CP192)

CC(=O)Nc1ccc(OCCOCCOc2ccc(NC(C)=O)cc2)cc1
inactive: activity, negative = inhibition [1, 2] 6.75% | activity, negative = inhibition [1, 3] 13% | Potency (3D7) | Potency (7G8) | Potency (AA1029) | Potency (AS120) | Potency (ATS189) | Potency (ATS95) | Potency (C2A) | Potency (CP185) | outcome (CP191) | outcome (CP192)

CCS(=O)(=O)CCn1c([N+](=O)[O-])cnc1C
inactive: activity, negative = inhibition [1, 4] -2.71% | activity, negative = inhibition [1, 5] -11.1% | Potency (3D7) | Potency (7G8) | Potency (AA1029) | Potency (AS120) | Potency (ATS189) | Potency (ATS95) | Potency (C2A) | Potency (CP185) | outcome (CP191) | outcome (CP192)

CC(=O)NS(=O)(=O)c1ccc(N)cc1
inactive: activity, negative = inhibition [1, 2] 6.18% | activity, negative = inhibition [1, 3] 10.5% | Potency (3D7) | Potency (7G8) | Potency (AA1029) | Potency (AS120) | Potency (ATS189) | Potency (ATS95) | Potency (C2A) | Potency (CP185) | outcome (CP191) | outcome (CP192)

Nc1ccc(C(=O)Oc2ccccc2)c(O)c1
inactive: activity, negative = inhibition [1, 2] -10.9% | activity, negative = inhibition [1, 3] 5.45% | Potency (3D7) | Potency (7G8) | Potency (AA1029) | Potency (AS120) | Potency (ATS189) | Potency (ATS95) | Potency (C2A) | Potency (CP185) | outcome (CP191) | outcome (CP192)

CCOc1ccc(C(=O)OCCN(CC)CC)cc1
inactive: activity, negative = inhibition [1, 2] 11.5% | activity, negative = inhibition [1, 3] 3.64% | Potency (3D7) | Potency (7G8) | Potency (AA1029) | Potency (AS120) | Potency (ATS189) | Potency (ATS95) | Potency (C2A) | Potency (CP185) | outcome (CP191) | outcome (CP192)

COc1ccc(NS(=O)(=O)c2ccc(N)cc2)nn1
inactive: activity, negative = inhibition [1, 4] 2.8% | activity, negative = inhibition [1, 5] 13.5% | Potency (3D7) | Potency (7G8) | Potency (AA1029) | Potency (AS120) | Potency (ATS189) | Potency (ATS95) | Potency (C2A) | Potency (CP185) | outcome (CP191) | outcome (CP192)

Cc1c(Cn2ccnc2)c2ccccc2n1CCC(=O)O
inactive: activity, negative = inhibition [1, 2] 14.7% | activity, negative = inhibition [1, 3] 0.623% | Potency (3D7) | Potency (7G8) | Potency (AA1029) | Potency (AS120) | Potency (ATS189) | Potency (ATS95) | Potency (C2A) | Potency (CP185) | outcome (CP191) | outcome (CP192)

N[C@@H](Cc1ccc(O)cc1)C(=O)O
inactive: activity, negative = inhibition [1, 2] 13.6% | activity, negative = inhibition [1, 3] 10.5% | Potency (3D7) | Potency (7G8) | Potency (AA1029) | Potency (AS120) | Potency (ATS189) | Potency (ATS95) | Potency (C2A) | Potency (CP185) | outcome (CP191) | outcome (CP192)

CCCCCCCC(=O)OCC(O)CO (stereo not given)
inactive: activity, negative = inhibition [1, 2] 0.997% | activity, negative = inhibition [1, 3] -8.07% | Potency (3D7) | Potency (7G8) | Potency (AA1029) | Potency (AS120) | Potency (ATS189) | Potency (ATS95) | Potency (C2A) | Potency (CP185) | outcome (CP191) | outcome (CP192)

CC[N+](CC)(CC(=O)Nc1c(C)cccc1C)Cc1ccccc1
inactive: activity, negative = inhibition [1, 2] 15.1% | activity, negative = inhibition [1, 3] 8.11% | Potency (3D7) | Potency (7G8) | Potency (AA1029) | Potency (AS120) | Potency (ATS189) | Potency (ATS95) | Potency (C2A) | Potency (CP185) | outcome (CP191) | outcome (CP192)

Cc1cccc(Nc2ccccc2C(=O)O)c1C
inactive: activity, negative = inhibition [1, 2] -4.38% | activity, negative = inhibition [1, 3] 15.2% | Potency (3D7) | Potency (7G8) | Potency (AA1029) | Potency (AS120) | Potency (ATS189) | Potency (ATS95) | Potency (C2A) | Potency (CP185) | outcome (CP191) | outcome (CP192)

Nc1ncnc2c1ncn2[C@@H]1O[C@H](COP(=O)(O)O)[C@@H](O)[C@H]1O
inactive: activity, negative = inhibition [1, 2] -10.7% | activity, negative = inhibition [1, 3] 4.33% | Potency (3D7) | Potency (7G8) | Potency (AA1029) | Potency (AS120) | Potency (ATS189) | Potency (ATS95) | Potency (C2A) | Potency (CP185) | outcome (CP191) | outcome (CP192)

CC(=O)Oc1cccc(C)c1
inactive: activity, negative = inhibition [1, 2] 4.88% | activity, negative = inhibition [1, 3] -6.23% | Potency (3D7) | Potency (7G8) | Potency (AA1029) | Potency (AS120) | Potency (ATS189) | Potency (ATS95) | Potency (C2A) | Potency (CP185) | outcome (CP191) | outcome (CP192)

CCOc1cc(NC(C)=O)ccc1C(=O)OC
inactive: activity, negative = inhibition [1, 2] 4.89% | activity, negative = inhibition [1, 3] 12.8% | Potency (3D7) | Potency (7G8) | Potency (AA1029) | Potency (AS120) | Potency (ATS189) | Potency (ATS95) | Potency (C2A) | Potency (CP185) | outcome (CP191) | outcome (CP192)

O=C(O)c1cc(=O)c2ccccc2o1
inactive: activity, negative = inhibition [1, 2] -22.1% | activity, negative = inhibition [1, 3] 5.99% | Potency (3D7) | Potency (7G8) | Potency (AA1029) | Potency (AS120) | Potency (ATS189) | Potency (ATS95) | Potency (C2A) | Potency (CP185) | outcome (CP191) | outcome (CP192)

O=C(O)CCCCC1CCSS1 (stereo not given)
inactive: activity, negative = inhibition [1, 2] 5.2% | activity, negative = inhibition [1, 3] 12.3% | Potency (3D7) | Potency (AA1029) | Potency (AS120) | Potency (ATS189) | Potency (ATS95) | Potency (C2A) | Potency (CP185) | outcome (CP191) | outcome (CP192)
